ANO1 block: TMEM16A chloride channel inhibitors, primary screen, cell-based, HTS; Anoctamin-1 (Mus musculus), Q8BHY3; 310,000 compounds, 1.2% hits; HEK293 TMEM16A/YFP iodide influx fluorescence, ionomycin; normalized B-score (activity score, 25-100; higher = stronger inhibition) at 10 µM;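 active = ratio plate-corrected score three or more library SD toward inhibition, starting fluorescence score within five deviations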;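 note: score derived from kinetic fluorescence span divided by baseline fluorescence per well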
Target sequence (Q8BHY3 whole entry, looked up): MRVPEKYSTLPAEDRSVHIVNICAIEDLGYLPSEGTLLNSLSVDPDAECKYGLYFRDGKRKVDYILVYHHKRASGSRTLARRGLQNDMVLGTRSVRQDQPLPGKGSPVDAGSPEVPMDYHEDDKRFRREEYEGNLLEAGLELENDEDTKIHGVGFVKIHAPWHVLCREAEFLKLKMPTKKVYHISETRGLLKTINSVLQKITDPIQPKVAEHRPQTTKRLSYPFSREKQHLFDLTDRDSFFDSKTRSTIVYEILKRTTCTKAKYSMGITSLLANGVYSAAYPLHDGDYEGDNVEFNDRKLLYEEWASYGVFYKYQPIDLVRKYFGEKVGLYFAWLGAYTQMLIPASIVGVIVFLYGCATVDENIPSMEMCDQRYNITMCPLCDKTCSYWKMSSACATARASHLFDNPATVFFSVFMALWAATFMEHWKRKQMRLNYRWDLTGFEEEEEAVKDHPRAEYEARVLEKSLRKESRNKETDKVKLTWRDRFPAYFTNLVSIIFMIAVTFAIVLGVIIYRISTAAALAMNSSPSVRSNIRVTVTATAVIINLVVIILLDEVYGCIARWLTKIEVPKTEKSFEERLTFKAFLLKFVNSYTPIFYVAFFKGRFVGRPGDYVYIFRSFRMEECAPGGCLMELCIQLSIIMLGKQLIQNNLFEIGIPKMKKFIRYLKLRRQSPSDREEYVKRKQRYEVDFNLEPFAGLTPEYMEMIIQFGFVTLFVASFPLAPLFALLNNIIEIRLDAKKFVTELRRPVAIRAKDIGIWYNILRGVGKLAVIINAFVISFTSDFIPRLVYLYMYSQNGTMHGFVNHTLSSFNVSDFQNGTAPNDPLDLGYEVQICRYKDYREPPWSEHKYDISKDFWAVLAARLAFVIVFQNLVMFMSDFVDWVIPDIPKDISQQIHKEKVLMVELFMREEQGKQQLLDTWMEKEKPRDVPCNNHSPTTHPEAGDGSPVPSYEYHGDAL
NTR1 ag: agonists of human NTR1, primary screen, imaging, U2OS cells, beta-arrestin-GFP, high content; NTR1-U2OS beta-arrestin-GFP spot imaging, agonist mode; activation, % at 20 µM; Neurotensin receptor type 1 (Homo sapiens), P30989; 330,000 compounds, 0.17% hits;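 active = activation at or above 40% of the spot to cytoplasm intensity ratio, with at least 20 cells analyzed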;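 note: 0% = DMSO without peptide and 100% = 100 nM NTR1 peptide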
MEKK3 PB1 HTS: modulators of MEKK3-MEK5 PB1 binding, primary screen, biochemical, wildtype MEKK3, multiplex bead flow cytometry, Alexa488-MEK5. Mitogen-activated protein kinase kinase kinase 3 (Homo sapiens), Q99759. bead-based flow cytometry, Alexa488-MEK5 binding to MEKK3; actives lie on both sides; 0 = blocked by unlabeled MEK5, 100 = vehicle. binding response (% of control), % at 10 µM. 290,000 compounds, 1.4% hits;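 active = binding response more than 3 SD above or below the average of its plate-row segment, actives on both sides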;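 note: Alexa488 bead fluorescence after subtracting the streptavidin-only scavenger bead signal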
MEKK2wt PB1 HTS: modulators of MEK5 binding to wildtype MEKK2, primary screen, biochemical, multiplex bead flow cytometry, Alexa488-MEK5; Mitogen-activated protein kinase kinase kinase 2 (Homo sapiens), Q9Y2U5; Alexa488-MEK5 binding to MEKK2 WT; actives lie on both sides; binding response (% of control), % at 10 µM; 290,000 compounds, 1.1% hits; AID 1531, 2009; in the data active = binding response below about 67% or above about 130%
TMEM16A act: TMEM16A chloride channel activators or potentiators, primary screen, cell-based, HTS | AID 623877, 2012 | 340,000 compounds, 0.3% hits | HEK293 TMEM16A/YFP-H148Q/I152L, iodide quench fluorescence; hits give low values | B-score at 10 µM;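 active = fluorescence-ratio B-score plate-corrected deviation score at least 3 library SD below zero, with starting fluorescence score within 5 deviations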;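 note: channel opened by trigger with iodide after compound preincubation; score built on the fluorescence ratio of max minus min over baseline; more negative score means more quench and so TMEM16A activation or potentiation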
MEKK2mut PB1 HTS: MEK5 binding signal on mutant MEKK2 PB1, primary screen, biochemical, multiplex bead flow cytometry, Alexa488-MEK5; Alexa488-MEK5 binding to MEKK2 mutant; percent response, % at 10 µM; 290,000 compounds, 0.35% hits; in the data active = percent response above about 24%, passing the limit was not always enough
NTR1 ag conf: NTR1 agonists, single-dose retest, confirmation, imaging, U2OS cells, beta-arrestin-GFP, single concentration; shares compounds with NTR1 ag; NTR1-U2OS beta-arrestin-GFP translocation imaging; activation, % at 20 µM; 480 compounds, 38% hits; AID 504550, 2011;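 active = mean activation at 20 µM of at least 40%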;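 note: 0% = DMSO without peptide and 100% = 100 nM NTR1 peptide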
Active calls of the source: *; i = inactive; u = inconclusive; x = not tested or not shown. A selection: hits, their analogues and other compounds. The true share with any hit is near 3.4%.

SMILES	ANO1 block	NTR1 ag	MEKK3 PB1 HTS	MEKK2wt PB1 HTS	TMEM16A act	MEKK2mut PB1 HTS	NTR1 ag conf
CC1=C(C(=O)OC2CCCCCCC2)C(c2cc3c(cc2Br)OCO3)CC(=O)N1 (stereo unspecified)	i	44.4*	104.0	87.0	i	-1.0	42.2*
COc1ccc(OC)c(NC(=O)COC(=O)c2c3c(nc4ccccc24)CCCC3)c1	i	40.7*	98.0	98.0	i	6.0	29.5
Cc1cccc(NC(=O)c2nc[nH]c2C(=O)N[C@H](C)c2ccccc2)c1	x	47.6*	x	x	i	x	13.1
Brc1ccc(-c2ccc(/C=N/Nc3nc(N4CCOCC4)nc(N4CCOCC4)n3)o2)cc1	i	13.7	111.0	97.0	i	-1.0	x
Cc1cccc(OCC(=O)NCC(=O)N/N=C/c2ccc(O)cc2O)c1	i	40.3*	100.0	98.0	i	-3.0	29.8
CCOC(=O)C1=C(CS(=O)(=O)c2ccc(C)cc2)NC(=O)NC1c1cc(OC)c(OC)c(OC)c1 (stereo unspecified)	i	48.4*	101.0	106.0	i	-2.0	-0.4
COc1ccc(Cn2c(-c3ccc(C)cc3)nc3c(c(=O)c4ccccc4n3C)c2=O)cc1	i	40.8*	98.0	91.0	i	-1.0	22.8
Cc1cc(C)n(-c2nc(Nc3ccccc3C(F)(F)F)nc(-n3nc(C)cc3C)n2)n1	i	57.0*	110.0	99.0	i	5.0	43.3*
COc1cccc(NC(=O)c2cccc(C(=O)Nc3cccc(OC)c3)c2)c1	i	0.4	102.0	106.0	i	5.0	x
O=C1NC[C@@H](Cc2cccc3ccccc23)N(CCCCC2CCCCC2)C1=O	i	40.9*	x	x	i	x	-1.9
CCc1ccc2c(c1)C1(C(=O)N2)N2CCCC2C(C(=O)c2ccc3ccccc3c2)C12C(=O)Nc1ccccc12 (stereo unspecified)	i	55.1*	97.0	92.0	i	-1.0	87.3*
O=C(CC1Nc2ccccc2NC1=O)Nc1cc(Cl)cc(Cl)c1 (stereo unspecified)	i	72.7*	100.0	90.0	i	-3.0	53.5*
Cc1ccc2[nH]c3c(c2c1)CN(C)CC3	i	-1.4	88.0	101.0	i	16.0	x
Cc1cc(C)n(-c2nc(Nc3ccccc3C)nc(-n3nc(C)cc3C)n2)n1	i	48.1*	94.0	85.0	x	-4.0	70.7*
Cc1cccc(CCN(CC(=O)NCc2ccc(F)cc2)C(=O)c2csnn2)c1	i	-1.2	103.0	108.0	i	4.0	x
O=C(COc1ccccc1F)NCC(c1ccc(F)cc1)N1CCOCC1 (stereo unspecified)	x	-1.1	x	x	i	x	x
Oc1ccccc1-n1c(-c2ccccc2)ccc1-c1ccccc1	i	50.9*	91.0	78.0	i	3.0	6.2
CCC1(c2ccccc2)NC(=S)N(c2ccc(C)cc2)N1 (stereo unspecified)	i	2.0	108.0	98.0	i	-5.0	x
COc1ccc(S(=O)(=O)Nc2ccccc2OC)cc1N=Nc1c(O)[nH]c(=S)[nH]c1=O	x	10.0	x	x	i	x	x
Cc1cccc(-c2nc(Nc3cccc(O)c3)c3ccccc3n2)c1	i	53.2*	99.0	102.0	i	-2.0	26.6
COc1ccc([C@H]2Oc3cc(O)cc(O)c3C(=O)C2[C@@H]2C(=O)c3c(O)cc(O)cc3O[C@@H]2c2ccc(OC)cc2)cc1 (stereo partly specified)	100*	50.4*	95.0	87.0	x	-7.0	8.7
Cc1[nH]n2c(=O)cc(-c3ccc([N+](=O)[O-])cc3)nc2c1-c1ccccc1	i	5.0	u	u	i	-38.0	x
CC(C)Nc1ccc(Nc2ccnc3cc4ccccc4cc23)cc1	i	51.2*	109.0	208.0*	i	80.0*	84.8*
COc1ccc(C2CC(c3ccccc3)=NN2c2ccc(C(N)=O)cc2)cc1 (stereo unspecified)	i	41.0*	94.0	95.0	i	2.0	20.3
Cc1cccc[n+]1CCCCCCCCCC[n+]1ccccc1C	i	-1.2	101.0	104.0	i	3.0	x
SMILES	ANO1 block	NTR1 ag	MEKK3 PB1 HTS	MEKK2wt PB1 HTS	TMEM16A act	MEKK2mut PB1 HTS	NTR1 ag conf
COc1ccccc1OCC(=O)NCC(c1cccs1)N1CCOCC1 (stereo unspecified)	i	0.3	105.0	106.0	i	6.0	x
CC(CCc1ccccc1)NC(=O)COC(=O)c1ccc(S(C)(=O)=O)c([N+](=O)[O-])c1 (stereo unspecified)	i	42.3*	100.0	97.0	i	2.0	78.7*
COC(=O)CSc1nc(N)c2c3c(sc2n1)C(c1ccccc1)SC(c1ccccc1)C3 (stereo unspecified)	i	49.9*	99.0	93.0	i	-2.0	32.2
CC(=O)Oc1c(C)c(C)c2c(c1C)CC[C@@](C)(CCC[C@H](C)CCC[C@H](C)CCCC(C)C)O2	i	0.7	x	x	i	x	x
CC(C)Cc1csc(NC(=O)c2ccccc2Cl)c1C(=O)O	i	1.0	107.0	108.0	i	5.0	x
COC(=O)c1sc(N2CCN(c3ccc(Cl)cc3)CC2)nc1N	i	6.1	109.0	105.0	i	1.0	x
Cc1cc(NC(=O)CCS(=O)(=O)c2ccc3c(c2)NC(=O)C(C)S3)ccc1Br (stereo unspecified)	i	4.8	102.0	100.0	i	4.0	x
Clc1ccc(C2=Nn3c(nnc3-c3cc(-c4ccccc4)n[nH]3)SC2)cc1	i	46.6*	93.0	70.0	i	-2.0	48.1*
O=C(COC(=O)c1cc([N+](=O)[O-])ccc1N1CCOCC1)NC1CCCCC1	i	-0.7	x	x	i	x	x
Cc1ccc(S(=O)(=O)Oc2ccc3c(c2)O/C(=C\c2cccnc2)C3=O)cc1	i	43.2*	97.0	96.0	i	-4.0	32.9
CC1=NS(=O)(=O)NC(C)(C)C1	x	x	x	x	i	x	x
O=[N+]([O-])c1ccc(Nc2c3ccccc3nc3ccccc23)cc1	x	43.5*	105.0	99.0	i	-9.0	9.9
CC(=O)c1ccc(OCCCC(=O)N(CCC2=CCCCC2)c2c(N)n(Cc3ccccc3)c(=O)[nH]c2=O)cc1	i	0.2	x	x	i	x	x
